In PubChem BioAssay (Tox21):
Results filed as inconclusive are left out. The source made the active and inactive calls. Calls follow the shape of the full dose curve.

What was measured:
[1] = biological target: Acetylcholinesterase (Homo sapiens) (UniProt P22303); assay: Acetylcholinesterase (AChE) small molecule antagonists: colormetric cell-based qHTS assay (AID 1347395); also: nearly all actives have a fitted effect of over 30% in size
Method in brief: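 SH-SY5Y cells; cpd 30 min 37 C; + DTNB/acetylthiocholine, 90 min 37 C; colorimetric thiocholine read; qHTS.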

[2] = biological target: Acetylcholinesterase (Homo sapiens) (UniProt P22303); assay: Acetylcholinesterase (AChE) small molecule antagonists: enzyme-based qHTS assay (AID 1347397); settings: Potency: AChE enzyme activity inhibition; outcome: AChE enzyme activity inhibition; also: nearly all actives have a fitted effect of over 55% in size
Method in brief: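 Absorbance-based detection of thiocholine with DTNB served as the read-out. Recombinant human AChE was exposed to compound for 30 min at RT before a 10 min RT incubation with acetylthiocholine.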

[3] = biological target: Acetylcholinesterase (Homo sapiens) (UniProt P22303); assay: Acetylcholinesterase (AChE) small molecule antagonists: fluorescence cell-based qHTS assay (AID 1347398); settings: Potency: AChE activity; outcome: AChE activity; also: nearly all actives have a fitted effect of over 50% in size
Method in brief: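 Fluorimetric cell-based assay: intact SH-SY5Y cells, 30 min compound preincubation at 37 C, acetylthiocholine substrate with thiol probe Thiolite Green, 40 min RT development, fluorescence 490/520 nm.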

[4] = biological target: Acetylcholinesterase (Homo sapiens) (UniProt P22303); assay: Acetylcholinesterase (AChE) small molecule antagonists: enzyme-based qHTS assay with human liver microsomes (AID 1347399); settings: Potency: qHTS inhibition; outcome: qHTS inhibition; also: nearly all actives have a fitted effect of over 60% in size
Method in brief: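 Recombinant human AChE (50 mU/mL in the enzyme mix) and human liver microsomes (0.25 mg/mL final) were preincubated with compound and NADPH (0.25 mg/mL final) for 30 min at 37 C. Acetylthiocholine/DTNB was then added; thiocholine was read colorimetrically after 10 min at room temperature.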
% is scaled to controls: 0 for no effect and ±100 for the full control effect.

Acetylcholinesterase (Homo sapiens), sequence (P22303 whole entry, looked up): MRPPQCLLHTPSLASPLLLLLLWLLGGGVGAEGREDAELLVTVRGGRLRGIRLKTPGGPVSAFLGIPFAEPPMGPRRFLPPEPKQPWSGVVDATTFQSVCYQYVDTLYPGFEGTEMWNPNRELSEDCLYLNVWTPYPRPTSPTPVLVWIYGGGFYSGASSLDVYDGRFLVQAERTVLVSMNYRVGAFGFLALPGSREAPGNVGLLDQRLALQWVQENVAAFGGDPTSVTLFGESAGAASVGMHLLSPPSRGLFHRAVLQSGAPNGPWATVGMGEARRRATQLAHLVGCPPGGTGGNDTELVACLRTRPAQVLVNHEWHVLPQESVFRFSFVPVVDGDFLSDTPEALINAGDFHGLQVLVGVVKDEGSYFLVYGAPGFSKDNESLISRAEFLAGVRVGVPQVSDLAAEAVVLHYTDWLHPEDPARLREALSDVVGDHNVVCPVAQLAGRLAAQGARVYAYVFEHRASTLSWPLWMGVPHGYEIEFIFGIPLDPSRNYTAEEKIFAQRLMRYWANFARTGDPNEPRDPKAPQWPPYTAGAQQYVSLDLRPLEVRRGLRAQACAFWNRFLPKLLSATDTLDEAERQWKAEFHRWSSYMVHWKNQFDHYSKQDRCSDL

CCCCCC1CCC(=O)O1 (stereo not given)
inactive: Potency [1] | Potency [2] | Potency [3] | Potency [4]

Nc1ccn([C@H]2CS[C@@H](CO)O2)c(=O)n1
inactive: Potency [1] | Potency [2] | Potency [3] | Potency [4]

COC(C)(C)CCO
inactive: Potency [1] | Potency [2] | Potency [3] | Potency [4]

OCC1(CO)COCOC1
inactive: Potency [1] | Potency [2] | Potency [3] | Potency [4]

CCCCC(CC)COC(=O)COc1ccc(Cl)cc1C (stereo not given)
inactive: Potency [1] | Potency [2] | Potency [3] | Potency [4]

CC(C)[C@@H]1CC[C@@H](C)CC1=O
inactive: Potency [1] | Potency [2] | Potency [3] | Potency [4]

CN(C(=O)CN(CCO)CC(=O)N(C)C(C)(C)Cc1ccccc1)C(C)(C)Cc1ccccc1
inactive: Potency [1] | Potency [2] | Potency [3] | Potency [4]

COC(=O)Nc1nc2ccc(C(=O)C3CC3)cc2[nH]1
inactive: Potency [1] | Potency [2] | Potency [3] | Potency [4]

CN(C)c1ccncc1
inactive: Potency [1] | Potency [2] | Potency [3] | Potency [4]

COC(=O)c1ccc(C(=O)OC)cc1
inactive: Potency [1] | Potency [2] | Potency [3] | Potency [4]

CCCCN(CCCC)CCC(O)c1cc2c(Cl)cc(Cl)cc2c2cc(C(F)(F)F)ccc12 (stereo not given)
inactive: Potency [1] | Potency [2] | Potency [3] | Potency [4]

CCC(C)c1nccnc1OC (stereo not given)
inactive: Potency [1] | Potency [2] | Potency [3] | Potency [4]

Cc1ncc[nH]1
inactive: Potency [1] | Potency [2] | Potency [3] | Potency [4]

CCOC(=O)c1cccnc1
inactive: Potency [1] | Potency [2] | Potency [3] | Potency [4]

CCCCCCC(=O)c1ccccc1
inactive: Potency [1] | Potency [2] | Potency [3] | Potency [4]

CCOc1ccc2nc(S(N)(=O)=O)sc2c1
inactive: Potency [1] | Potency [2] | Potency [3] | Potency [4]

O=c1[nH]c(=O)c2cn[nH]c2[nH]1
inactive: Potency [1] | Potency [2] | Potency [3] | Potency [4]

CCO[Si](CC(C)C)(OCC)OCC
inactive: Potency [1] | Potency [2] | Potency [3] | Potency [4]

Nc1c[n+](N2CCOCC2)no1
inactive: Potency [1] | Potency [2] | Potency [3] | Potency [4]

c1cc(-c2ccncc2)ccn1
inactive: Potency [1] | Potency [2] | Potency [3] | Potency [4]

CCCCNS(=O)(=O)c1ccccc1
inactive: Potency [1] | Potency [2] | Potency [3] | Potency [4]

CCCCCC(CO)CCC (stereo not given)
inactive: Potency [1] | Potency [2] | Potency [3] | Potency [4]

N[C@@H](CSSC[C@H](N)C(=O)O)C(=O)O
inactive: activity, negative = inhibition [1] 3.18% [at 0.435 µM] | activity change, negative = inhibition [2] 0.405% [at 0.435 µM] | activity change, negative = inhibition [3] 2.04% [at 0.439 µM] | activity change, negative = inhibition [4] -2.13% [at 0.435 µM]

CC1=CC(C)(C)Nc2ccccc21
inactive: Potency [1] | Potency [2] | Potency [3] | Potency [4]

N[C@@H](Cc1c[nH]c2ccc(O)cc12)C(=O)O
inactive: Potency [1] | Potency [2] | Potency [3] | Potency [4]

CC(C)=CCC/C(C)=C/C=O
inactive: Potency [1] | Potency [2] | Potency [3] | Potency [4]

Nc1nc2c(ncn2COC(CO)CO)c(=O)[nH]1
inactive: Potency [1] | Potency [2] | Potency [3] | Potency [4]

NC(N)=NCCC[C@H](N)C(=O)O
inactive: activity, negative = inhibition [1] 5.24% [at 10.5 µM] | activity change, negative = inhibition [2] -0.554% [at 10.5 µM] | activity change, negative = inhibition [3] 6.4% [at 10.5 µM] | activity change, negative = inhibition [4] -0.0087% [at 10.5 µM]

Nc1cc([N+](=O)[O-])cc(Cl)c1O
inactive: Potency [1] | Potency [2] | Potency [3] | Potency [4]

CCCOC(=O)c1ccccc1
inactive: Potency [1] | Potency [2] | Potency [3] | Potency [4]

CC(C)Cc1ccc(C(C)C(=O)O)cc1 (stereo not given)
inactive: Potency [1] | Potency [2] | Potency [3] | Potency [4]

COC(=O)C(C)O (stereo not given)
inactive: Potency [1] | Potency [2] | Potency [3] | Potency [4]

CCc1cccc(CC)c1
inactive: Potency [1] | Potency [2] | Potency [3] | Potency [4]

Cc1[nH]nc2c1N=C(c1ccccc1Cl)c1cc([N+](=O)[O-])ccc1N2
inactive: Potency [1] | Potency [2] | Potency [3] | Potency [4]

CCOC(=O)C1=C[C@]2(CC)CCCN3CCc4c(n1c1ccccc41)[C@@H]32
inactive: Potency [1] | Potency [2] | Potency [3] | Potency [4]

Cc1cc(O)c2c(c1)C(=O)c1cccc(O)c1C2=O
inactive: Potency [1] | Potency [2] | Potency [3] | Potency [4]

O=c1[nH]c(=O)n([C@H]2CCCO2)cc1F
inactive: Potency [1] | Potency [2] | Potency [3] | Potency [4]

CC(C)(C)C(=O)NCCCC(=O)O
inactive: Potency [1] | Potency [2] | Potency [3] | Potency [4]

CC#N
inactive: Potency [1] | Potency [2] | Potency [3] | Potency [4]

C=C[Si](OCCOC)(OCCOC)OCCOC
inactive: Potency [1] | Potency [2] | Potency [3] | Potency [4]

CC1(C)OC[C@@H]2O[C@@]3(C(=O)O)OC(C)(C)O[C@H]3[C@@H]2O1
inactive: Potency [1] | Potency [2] | Potency [3] | Potency [4]

CCC(Cc1c(I)cc(I)c(N)c1I)C(=O)O (stereo not given)
inactive: Potency [1] | Potency [2] | Potency [3] | Potency [4]

FC(F)(F)C(F)(F)C(F)(F)C(F)(F)C(F)(F)C(F)(F)C(F)(F)C(F)(F)C(F)(F)C(F)(F)F
inactive: activity, negative = inhibition [1] 0.771% [at 10.5 µM] | activity change, negative = inhibition [2] 1.63% [at 10.5 µM] | activity change, negative = inhibition [3] 1.44% [at 10.5 µM] | activity change, negative = inhibition [4] 1.12% [at 10.5 µM]

COCCCCCCCCOCCC[Si](C)(O[Si](C)(C)C)O[Si](C)(C)C
inactive: Potency [1] | Potency [2] | Potency [3] | Potency [4]

CCOC(=O)NCCOc1ccc(Oc2ccccc2)cc1
inactive: Potency [1] | Potency [2] | Potency [3] | Potency [4]

O=C(O)c1ccccc1Cl
inactive: Potency [1] | Potency [2] | Potency [3] | Potency [4]

CCCCCCCCCCCC(=O)Cl
inactive: Potency [1] | Potency [2] | Potency [3] | Potency [4]

CCCCCCCCCCOc1cc2c(=O)c(C(=O)OCC)c[nH]c2cc1OCC
inactive: activity, negative = inhibition [1] 1.43% [at 10.5 µM] | activity change, negative = inhibition [2] 0.693% [at 10.5 µM] | activity change, negative = inhibition [3] -0.416% [at 10.5 µM] | activity change, negative = inhibition [4] -5.96% [at 10.5 µM]

CC(C)c1cccc(C(C)C)c1N1C(=O)c2ccc(O)cc2C1=O
inactive: Potency [1] | Potency [2] | Potency [3] | Potency [4]

CO[C@@H]1[C@H](OC(=O)/C=C/C=C/C=C/C=C/C(=O)O)CC[C@]2(CO2)[C@H]1[C@@]1(C)O[C@@H]1CC=C(C)C
inactive: Potency [1] | Potency [2] | Potency [3] | Potency [4]

COc1c2ccoc2cc2oc(=O)ccc12
inactive: Potency [1] | Potency [2] | Potency [3] | Potency [4]

Nc1nc2ccc([N+](=O)[O-])cc2s1
inactive: Potency [1] | Potency [2] | Potency [3] | Potency [4]

CC(=O)C(=O)O
inactive: Potency [1] | Potency [2] | Potency [3] | Potency [4]

CC/C=C\CCO
inactive: Potency [1] | Potency [2] | Potency [3] | Potency [4]

CC(=O)Nc1ccc(C)cc1
inactive: Potency [1] | Potency [2] | Potency [3] | Potency [4]

Cc1cccc2c1cc1ccc3cccc4ccc2c1c34
inactive: Potency [1] | Potency [2] | Potency [3] | Potency [4]

Cc1ccc(C)o1
inactive: Potency [1] | Potency [2] | Potency [3] | Potency [4]

O=C(O)c1ccc(O)cc1
inactive: Potency [1] | Potency [2] | Potency [3] | Potency [4]

Cc1ccc(S(=O)(=O)NC(=O)NN2CCCCCC2)cc1
inactive: Potency [1] | Potency [2] | Potency [3] | Potency [4]

Cc1ccc(C)c([N+](=O)[O-])c1
inactive: Potency [1] | Potency [2] | Potency [3] | Potency [4]
